This is an account of results in PubChem BioAssay.

Each structure is given as a SMILES string. Entries with a potency or affinity are not part of this list. Calls of active or inactive are those of the source. No rule for the calls is given here.

The nature of assay [1]: A549 cell cytotoxicity, dose response, cytotoxicity control, plate reader, cherry-pick, antagonist series (AID 743412).
The target in assay [2] is Melanocortin receptor 4 (Homo sapiens) (UniProt P32245). In words: MC4R antagonists, dose response, counter-screen for LGR2 antagonist project, cell-based, plate reader, cherry pick (AID 743444). Background: Counterscreens check selectivity or assay interference.
A short description of assay [3]: HepG2 cell cytotoxicity, dose response, cytotoxicity control, plate reader, cherry-pick, antagonist series (AID 743416).

On to `N#C[C@H]1[C@@H](c2ccc(C3=CCCCC3)cc2)[C@H](CO)N1C(=O)c1ccccn1`, for which the call in assay [1] and in assay [2] was inactive.
With `C[C@H](CO)N1C[C@H](C)[C@H](CN(C)C(=O)Nc2ccccc2)OCCCC[C@H](C)Oc2ccc(NC(=O)NC3CCCCC3)cc2C1=O`, the compound was called inactive in assay [1], in assay [3] and in assay [2].
Turning to `COc1ccc(NC(=O)N(C)C[C@@H]2OCCCC[C@H](C)Oc3ccc(NC(=O)NC4CCCCC4)cc3C(=O)N([C@H](C)CO)C[C@@H]2C)cc1`, the compound was called inactive in assay [1], in assay [3] and in assay [2].
With `C[C@H](CO)N1C[C@H](C)[C@H](CN(C)C(=O)Nc2ccc(F)cc2)OCCCC[C@H](C)Oc2ccc(NC(=O)NC3CCCCC3)cc2C1=O`, the result in assay [1], in assay [3] and in assay [2] was inactive.
As for `COc1ccc(-c2nc(N)n(C(=O)c3cccs3)n2)cc1`, the result in assay [1], in assay [3] and in assay [2] was inactive.
With `CCn1cc(S(=O)(=O)Nc2cccnc2)cn1`, the compound was called inactive in assay [1], in assay [3] and in assay [2].
As to `Cc1noc(C)c1S(=O)(=O)Nc1ccc2c(c1)C(=O)N([C@H](C)CO)C[C@H](C)[C@H](CN(C)C(=O)Nc1ccc(F)cc1)OCCCC[C@@H](C)O2`, the result in assay [1], in assay [3] and in assay [2] was inactive.
With `CCc1nnc2cccc(Cl)n12`, the call in assay [1], in assay [3] and in assay [2] was inactive.
Turning to `C[C@H](CO)N1C[C@H](C)[C@H](CN(C)Cc2ccccc2)Oc2c(NS(=O)(=O)c3cn(C)cn3)cccc2C1=O`, the compound was called inactive in assay [1], in assay [3] and in assay [2].
Consider `O=S1(=O)CCOC[C@H](CC2CCCCC2)N1Cc1ccccc1F`, for which the compound was classed as inactive in assay [1], in assay [3] and in assay [2].
On to `CC(=O)Nc1cccc(-c2ccnc3c2CC(C(=O)NCc2cccnc2)O3)c1` (stereo not drawn), for which the outcome in assay [1], in assay [3] and in assay [2] was inactive.
`Cc1ccnc(N2C(=O)c3ccccc3C2Nc2ccc3c(c2)OCCO3)c1` (stereo not drawn): the outcome in assay [1], in assay [3] and in assay [2] was inactive.
As for `O=C(NCc1ccco1)c1cc(NS(=O)(=O)c2cccc([N+](=O)[O-])c2)ccc1O`, the outcome in assay [1], in assay [3] and in assay [2] was inactive.
For the compound `C[C@@H]1CN([C@H](C)CO)C(=O)c2c(c3ccccc3n2C)-c2ccccc2CO[C@H]1CN(C)S(=O)(=O)c1cn(C)cn1`, the outcome in assay [1], in assay [3] and in assay [2] was inactive.
As to `CO[C@H]1CN(C)C(=O)c2ccc(NC(=O)C3CC3)cc2OC[C@@H](C)N(C(=O)Cc2ccccn2)C[C@H]1C`, the call in assay [1], in assay [3] and in assay [2] was inactive.
As for `CC(=O)c1ccc(S(=O)(=O)N2CCC(NC(=O)Nc3cccc(F)c3)CC2)cc1`, the compound was called inactive in assay [1], in assay [3] and in assay [2].
Take `O=C(C[C@H]1C=C[C@@H](NC(=O)C2CCC2)[C@H](CO)O1)NCCCN1CCOCC1`: the outcome in assay [1], in assay [3] and in assay [2] was inactive.
Turning to `CC(=O)c1c(C)[nH]c(C(=O)CN2C(=O)NC(C)(c3ccc(C)cc3)C2=O)c1C` (stereo not drawn), the compound was called inactive in assay [1], in assay [3] and in assay [2].
Regarding `O=S(=O)(Nc1ccc(O)c2ccccc12)c1ccc(OC(F)(F)F)cc1`, the compound was classed as inactive in assay [1] and in assay [2].
As for `COc1ccc(S(=O)(=O)N2CCN(C(=O)c3ccc(C)o3)CC2)cc1`, the result in assay [1], in assay [3] and in assay [2] was inactive.
As for `CCN(C(=O)COC(=O)C12CC3CC(CC(O)(C3)C1)C2)c1c(N)n(Cc2ccccc2)c(=O)[nH]c1=O`, the compound was called inactive in assay [1], in assay [3] and in assay [2].
As for `O=C(NCc1ccc(F)cc1)c1cc(C2CCCCN2S(=O)(=O)c2cccs2)on1` (stereo not drawn), the compound was classed as inactive in assay [1], in assay [3] and in assay [2].
`Cc1ccc(CNS(=O)(=O)c2ccc3c(c2)CCN3C(=O)CCCC(=O)O)cc1`: the call in assay [1] and in assay [2] was inactive.
With `Cc1cc(Cl)ccc1OCCCC(=O)Nc1cc(S(=O)(=O)N2CCOCC2)ccc1N1CCOCC1`, the compound was classed as inactive in assay [1], in assay [3] and in assay [2].
On to `Cc1noc2ncnc(Sc3ccc(Br)cc3)c12`, for which the outcome in assay [1] and in assay [2] was inactive.
For `CC(C)(C)NC(=O)c1cccc(NC(=O)c2ccc3c(c2)C(=O)N(C(C)(C)C)C3=O)c1`, the compound was classed as inactive in assay [1], in assay [3] and in assay [2].
As for `COc1cccc(C(=O)Nc2ccc3c(c2)OC[C@@H](C)N(CC2CC2)C[C@H](C)[C@H](OC)CN(C)C3=O)c1`, the call in assay [1], in assay [3] and in assay [2] was inactive.
Consider `C=CCn1c(SCC(=O)Nc2ncc(Cc3ccc(C)c(Cl)c3)s2)nnc1-c1ccncc1`, for which the outcome in assay [1], in assay [3] and in assay [2] was inactive.
Take `COc1ccc(-c2noc(CCC(=O)N3CCN(c4ccc(Cl)cc4)CC3)n2)cc1`: the result in assay [1], in assay [3] and in assay [2] was inactive.
